# Data published in PubChem BioAssay AID1159580 (chemical genetic matrix, 2015).
# The whole screen tested about 5,500 compounds, of which about 2,000 (36%) were called active. Inconclusive results (about 18%) are left out. Some of the results follow. Values without a mark were called inactive. Cut-off read from the data, not from the text of the source: active = normalized growth mostly below about 0.91 (no sharp cut-off); inconclusive = no clear call, values can overlap the other calls; inactive = mostly above about 0.92.
# Experiment: chemical genetic growth profiling, strain panel (AID 1159580);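 note: tested at 20 µM; growth read once vehicle control cultures reached saturation at 30 °C; 1 = growth at the plate median or of vehicle wells; lower values mean less growth of the strain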
# Conditions: S. cerevisiae deletion strains, growth OD
# [1] = locus YAL013W, strain DEP1, hits give low values
# [2] = locus YBR229C, strain ROT2, hits give low values
# [3] = locus YDL101C, strain DUN1, hits give low values
# [4] = locus YDR150W, strain NUM1, hits give low values
# [5] = locus YEL061C, strain CIN8, hits give low values
# [6] = locus YGR078C, strain PAC10, hits give low values
# [7] = locus YHR030C, strain SLT2, hits give low values
# [8] = locus YHR087W, strain rtc3, hits give low values
# [9] = locus YJR043C, strain POL32, hits give low values
# [10] = locus YJR075W, strain HOC1, hits give low values
# [11] = locus YKL190W, strain CNB1, hits give low values
# [12] = locus YLR039C, strain RIC1, hits give low values
# [13] = locus YLR058C, strain SHM2 (second series), hits give low values
# [14] = locus YLR085C, strain ARP6, hits give low values
# [15] = locus YLR262C, strain YPT6, hits give low values
# [16] = locus YML094W, strain GIM5, hits give low values
# [17] = locus YMR219W, strain ESC1, hits give low values
# [18] = locus YMR263W, strain SAP30, hits give low values
# [19] = locus YNL153C, strain GIM3, hits give low values
# [20] = locus YNL298W, strain CLA4 (second series), hits give low values
# [21] = locus YNL322C, strain KRE1, hits give low values
# [22] = locus YNR030W, strain Alg12, hits give low values
# [23] = locus YOL006C, strain TOP1, hits give low values
# [24] = locus YPL055C, strain LGE1, hits give low values
# [25] = locus YPL241C, strain CIN2, hits give low values
# [26] = locus YPR135W, strain CTF4, hits give low values
smiles,measurement,setting,value
O=[N+]([O-])c1ccc2nsnc2c1,normalized growth,[1],0.836 (active)
same,normalized growth,[2],0.643 (active)
same,normalized growth,[3],0.583 (active)
same,normalized growth,[4],0.825
same,normalized growth,[5],0.626 (active)
same,normalized growth,[6],0.699 (active)
same,normalized growth,"locus YGR229C, strain SMI1, hits give low values",0.979
same,normalized growth,[7],0.109 (active)
same,normalized growth,[8],0.649 (active)
same,normalized growth,[9],0.828 (active)
same,normalized growth,[10],0.55 (active)
same,normalized growth,[11],0.604 (active)
same,normalized growth,[12],0.795
same,normalized growth,[13],0.824 (active)
same,normalized growth,[14],0.227 (active)
same,normalized growth,[15],0.83
same,normalized growth,[16],0.533 (active)
same,normalized growth,[17],0.833 (active)
same,normalized growth,[18],0.8 (active)
same,normalized growth,"locus YNL128W, strain TEP1, hits give low values",0.304 (active)
same,normalized growth,[19],0.738 (active)
same,normalized growth,[20],0.361 (active)
same,normalized growth,[21],0.999
same,normalized growth,[22],0.534 (active)
same,normalized growth,[23],0.496 (active)
same,normalized growth,[24],0.805 (active)
same,normalized growth,[25],0.286 (active)
same,normalized growth,[26],0.233 (active)
O=[N+]([O-])c1ccc(SC2=NCCN2)c(Cl)c1,normalized growth,[1],0.994
same,normalized growth,[2],1
same,normalized growth,[3],0.987
same,normalized growth,[4],0.985
same,normalized growth,[5],0.978
same,normalized growth,[6],0.987
same,normalized growth,[7],1.03
same,normalized growth,[8],1.01
same,normalized growth,"locus YJL187C, strain SWE1, hits give low values",0.98
same,normalized growth,[9],0.964
same,normalized growth,[10],0.952
same,normalized growth,[11],0.994
same,normalized growth,[12],1
same,normalized growth,[13],0.992
same,normalized growth,[14],0.965
same,normalized growth,[15],1
same,normalized growth,[16],0.972
same,normalized growth,[17],0.977
same,normalized growth,[18],1.01
same,normalized growth,[19],1.02
same,normalized growth,[20],1.03
same,normalized growth,[21],0.984
same,normalized growth,[22],0.995
same,normalized growth,[23],1
same,normalized growth,[24],1.03
same,normalized growth,[25],0.985
same,normalized growth,[26],1.09
